The values that follow come from PubChem BioAssay (NCATS).

In experiment [1] the target is Androgen receptor (Homo sapiens) (UniProt P10275). The experiment can be described thus: qHTS assay for small molecule antagonists of androgen receptor signaling (AID 588516; active = well fitted curve in the direction sought with a large enough effect in the signal ratio, with a control signal flat, not every such curve was filed as active; the % refers to the signal ratio; also: % is scaled to controls: 0 for no effect and ±100 for the full control effect). The following applies: AR-UAS-bla HEK293, beta-lactamase ratio, antagonist mode, 16 h; series mostly up to 76.8 µM. In short, it runs like this:
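Compounds tested in titration against 10 nM R1881 in AR-responsive bla reporter HEK 293 cells; CCF4 fluorescence (460/530 nm) after 16 h exposure gave IC50 and efficacy.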
For orientation: qHTS replaces the single test concentration by a dilution series.

A short description of experiment [2]: qHTS assay to identify small molecules that stimulate interleukin-8 (IL-8) secretion (AID 651758; active = well fitted activation curve with a large enough effect in the signal ratio; the % refers to the signal ratio; also: 0% is about no effect). The conditions noted are these: HTRF ratio (665/615); series mostly up to 92.2 µM. In short, it runs like this: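 Secreted IL-8 measured by TR-FRET sandwich (cryptate and XL665 antibodies) from THP-1 cells exposed to compound overnight (16 hrs, 37 C).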
Experiment [3] deals with Estrogen receptor (Homo sapiens) (UniProt P03372). The experiment can be described thus: qHTS assay for small molecule antagonists of estrogen receptor alpha signaling (AID 588513; active = well fitted curve in the direction sought with a large enough effect in the signal ratio, with a control signal flat, not every such curve was filed as active; the % refers to the signal ratio; also: % is scaled to controls: 0 for no effect and ±100 for the full control effect). The following applies: ER-alpha-UAS-bla HEK293, beta-lactamase ratio, antagonist mode; series mostly up to 76.9 µM. A digest of the protocol: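 Antagonist-mode qHTS in ER-alpha-UAS-bla HEK 293 cells: compound titration, 0.5nM estradiol for 18 h, CCF4 fluorescence, Hill-derived IC50.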
Sequence of Estrogen receptor (Homo sapiens) (P03372 whole entry, looked up): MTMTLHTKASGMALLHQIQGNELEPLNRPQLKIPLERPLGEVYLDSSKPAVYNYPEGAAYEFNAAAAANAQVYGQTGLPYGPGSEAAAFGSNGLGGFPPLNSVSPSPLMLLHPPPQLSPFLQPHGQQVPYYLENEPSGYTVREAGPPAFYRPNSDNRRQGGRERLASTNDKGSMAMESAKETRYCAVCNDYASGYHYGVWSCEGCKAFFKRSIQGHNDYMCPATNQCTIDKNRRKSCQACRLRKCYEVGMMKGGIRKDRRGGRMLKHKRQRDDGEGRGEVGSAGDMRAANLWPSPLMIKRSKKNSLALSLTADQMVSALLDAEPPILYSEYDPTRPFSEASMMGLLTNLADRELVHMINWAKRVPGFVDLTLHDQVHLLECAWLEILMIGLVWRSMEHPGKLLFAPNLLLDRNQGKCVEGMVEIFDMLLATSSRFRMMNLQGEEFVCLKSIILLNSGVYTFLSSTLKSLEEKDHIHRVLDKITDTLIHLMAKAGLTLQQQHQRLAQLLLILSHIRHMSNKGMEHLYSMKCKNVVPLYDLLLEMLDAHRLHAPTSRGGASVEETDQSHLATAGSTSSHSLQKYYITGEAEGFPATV

For experiment [4] the target is unchanged. The experiment can be described thus: qHTS assay for small molecule agonists of estrogen receptor alpha signaling (AID 588514; calls by dose curve;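 also: 0% = vehicle only and 100% = reference agonist; nearly all actives have a fitted effect of over 70% in size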). The following applies: ER-alpha-UAS-bla HEK293, beta-lactamase ratio, 18 h, percent of full estradiol response, vehicle zero; series mostly up to 76.8 µM. In short, it runs like this:
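ER-alpha-UAS-bla GripTite HEK293 cells, 5000/well in 2% charcoal/dextran-stripped FBS medium, treated with compound titrations 18 h at 37 C. CCF4 beta-lactamase read by fluorescence after 2 h RT; normalised to 20 nM 17-beta-estradiol (100%) and DMSO (0%), Hill fit for EC50 and efficacy.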

Experiment [5] can be described thus: qHTS assay for small molecule activators of the p53 signaling pathway (AID 651743; active = well fitted activation curve with a large enough effect in the signal ratio, not every such curve was filed as active; the % refers to the signal ratio; also: % of control where 0% means no effect). The following applies: HCT-116 p53RE-bla, beta-lactamase FRET ratio, 16 h; stronger effect = higher value. A digest of the protocol:
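Read-out is fluorescence intensity from the LiveBLAzer B/G FRET substrate, added for 2 hours at room temperature after HCT-116 p53RE-bla cells had been incubated with compounds for 16 hours at 37 C.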

Experiment [6] concerns the target Guanine nucleotide-binding protein G(i) subunit alpha-1 (Homo sapiens) (UniProt P63096). The experiment can be described thus: qHTS Assay for Inhibitors of RGS12 GoLoco Motif Activity (Green Fluorophore) (AID 879).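 Also: 0% = labeled peptide with Gαi1 and full inhibition = labeled peptide alone without protein; negative values mean loss of peptide binding seen as reduced polarization.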 The following applies: Galphai1/FITC-RGS12 GoLoco peptide, fluorescence polarization; series mostly up to 57.1 µM. A digest of the protocol: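 Fluorescence polarization assay: 50 nM Gαi1 with 10 nM FITC-labeled RGS12 GoLoco peptide in 10 mM Tris pH 7.5, 150 mM NaCl, 0.1 mM GDP, 0.05% NP40, 10 min at room temperature with compound.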

A short description of experiment [7]: qHTS Assay for Identification of Small Molecule Antagonists for NFkB Signaling Pathway (AID 895; active = well fitted inhibition curve with a large enough effect in the signal ratio, with a control signal flat, not every such curve was filed as active; the % refers to the signal ratio; also: % is scaled to controls: 0 for no effect and ±100 for the full control effect). The following applies: NFkB beta-lactamase reporter cells, FRET ratio 460/530, stimulated with 10 pM TNF alpha; series mostly up to 38.3 µM. A digest of the protocol:
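Beta-lactamase reporter read-out (460 and 530 nm emission ratio, 405 nm excitation, 2 hrs substrate loading RT) after 5 hr stimulation with 10 pM TNF alpha in compound-treated NFkB-bla ME-180 cells in low-serum medium.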

Experiment [8] in a line: qHTS Assay for Identification of Small Molecule Agonists for Thrombopoietin (TPO) Signaling Pathway (AID 917). Also: % is scaled to controls: 0 for no effect and ±100 for the full control effect. The following applies: TPO signaling pathway reporter cells, agonist qHTS, stimulated with TPO at its EC50; series mostly up to 38.5 µM. A digest of the protocol:
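IL-3-dependent murine pro-B Ba/F3 cells, stably transfected with human TPO receptor and GpIIb-promoter luciferase, are incubated 24 hrs at 37 C with test compound and 26 pM TPO; luciferase signal is read after 10 min at room temperature.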

For experiment [9], the target named is Pyruvate kinase (Leishmania mexicana) (UniProt Q27686). The experiment can be described thus: qHTS Validation Assay for Inhibitors of Leishmania Mexicana Pyruvate Kinase (AID 945).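 Also: 0% = DMSO only neutral control wells.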 The following applies: purified L. mexicana pyruvate kinase, enzyme activity, E451W mutant enzyme; series mostly up to 57.5 µM. A digest of the protocol: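 Purified LmPYK (E451W mutant, 0.2 nM) was incubated 1 h at room temperature with 0.5 mM PEP and 0.1 mM ADP in 50 mM imidazole pH 7.2, 50 mM KCl, 7 mM MgCl2; ATP formed was read by PKLight luminescence, normalized to DMSO wells.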
Sequence of Pyruvate kinase (Leishmania mexicana) (Q27686 2-499 E452W): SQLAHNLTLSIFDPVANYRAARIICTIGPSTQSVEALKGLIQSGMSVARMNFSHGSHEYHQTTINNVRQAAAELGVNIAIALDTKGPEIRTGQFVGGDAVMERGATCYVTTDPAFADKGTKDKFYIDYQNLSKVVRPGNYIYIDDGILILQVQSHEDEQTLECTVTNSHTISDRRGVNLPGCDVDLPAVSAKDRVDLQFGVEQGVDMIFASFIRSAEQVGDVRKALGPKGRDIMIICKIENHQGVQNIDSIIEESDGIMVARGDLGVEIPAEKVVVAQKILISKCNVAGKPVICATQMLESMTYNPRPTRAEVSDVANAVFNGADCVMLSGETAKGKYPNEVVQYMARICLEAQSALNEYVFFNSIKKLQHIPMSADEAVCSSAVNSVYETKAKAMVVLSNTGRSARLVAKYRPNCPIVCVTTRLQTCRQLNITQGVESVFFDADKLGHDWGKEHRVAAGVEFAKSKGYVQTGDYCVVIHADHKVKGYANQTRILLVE

For experiment [10], the target named is Pyruvate kinase PKM (Homo sapiens) (UniProt P14618). Nature of the experiment: qHTS Assay for Activators of Human Muscle Pyruvate Kinase (AID 954; active = well fitted curve in the direction sought with a large enough effect, not every such curve was filed as active;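 also: 0% = uninhibited enzyme and -100% = no enzyme or full thiadiazolimine inhibition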). The conditions noted are these: purified human muscle pyruvate kinase, luciferase-coupled luminescence, 1 h; series mostly up to 57.5 µM. A digest of the protocol: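 Luminescence from a luciferase ATP-detection/stop reagent reported PKM2 activity. Reactions contained 0.1 nM purified human enzyme, 0.5 mM PEP, 0.1 mM ADP and 7 mM MgCl2 at pH 7.2, run 1 h at RT.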
Sequence of Pyruvate kinase PKM (Homo sapiens) (P14618 whole entry, looked up): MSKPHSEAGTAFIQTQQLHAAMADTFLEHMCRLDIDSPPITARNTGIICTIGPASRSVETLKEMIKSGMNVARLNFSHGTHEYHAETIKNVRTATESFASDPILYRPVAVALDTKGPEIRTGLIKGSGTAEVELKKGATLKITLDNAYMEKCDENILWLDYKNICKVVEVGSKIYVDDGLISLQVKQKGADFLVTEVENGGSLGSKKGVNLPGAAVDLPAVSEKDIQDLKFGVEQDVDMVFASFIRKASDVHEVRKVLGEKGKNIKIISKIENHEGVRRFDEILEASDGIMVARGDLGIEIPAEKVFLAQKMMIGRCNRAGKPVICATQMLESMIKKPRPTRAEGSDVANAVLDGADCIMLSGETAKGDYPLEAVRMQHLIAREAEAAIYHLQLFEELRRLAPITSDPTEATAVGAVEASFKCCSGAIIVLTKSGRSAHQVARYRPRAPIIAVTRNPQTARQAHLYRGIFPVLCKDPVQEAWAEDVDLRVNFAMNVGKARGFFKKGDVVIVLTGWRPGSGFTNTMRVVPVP

Experiment [11] addresses alpha-glucosidase (Oryza sativa, rice) (UniProt Q653V4). Nature of the experiment: Counterscreen for Glucocerebrosidase Inhibitors: qHTS Assay for Rice alpha-Glucosidase at pH 5.0 (AID 997).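 Also: 0% = full activity with enzyme and -100% = basal without enzyme.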 The conditions noted are these: rice alpha-glucosidase enzyme activity; series mostly up to 76.9 µM. A digest of the protocol:
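Rice alpha-glucosidase (4 nM final) with 400 uM 4-methylumbelliferyl-alpha-D-glucopyranoside in citrate buffer pH 5.0, 20 min at room temperature, stopped at pH 10; fluorescence 365/440 nm, compounds 0.7 nM–77 uM, AC50 from Hill fits.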
(In general: The purpose of a counterscreen is to sort out artefacts and off-target activity.)

Unmarked numbers belong to inactive results. Results filed as inconclusive are left out. Activity calls are given as the source filed them. Unless noted, calls follow the shape of the dose curve; as a rule, active = well fitted curve in the direction sought with a large enough effect; inconclusive = small, poorly fitted or top-dose-only effect, or another doubt; inactive = no such curve, though single readings can be large; an effect the other way counts as inactive or inconclusive.

Sequence of Androgen receptor (Homo sapiens) (P10275 whole entry, looked up): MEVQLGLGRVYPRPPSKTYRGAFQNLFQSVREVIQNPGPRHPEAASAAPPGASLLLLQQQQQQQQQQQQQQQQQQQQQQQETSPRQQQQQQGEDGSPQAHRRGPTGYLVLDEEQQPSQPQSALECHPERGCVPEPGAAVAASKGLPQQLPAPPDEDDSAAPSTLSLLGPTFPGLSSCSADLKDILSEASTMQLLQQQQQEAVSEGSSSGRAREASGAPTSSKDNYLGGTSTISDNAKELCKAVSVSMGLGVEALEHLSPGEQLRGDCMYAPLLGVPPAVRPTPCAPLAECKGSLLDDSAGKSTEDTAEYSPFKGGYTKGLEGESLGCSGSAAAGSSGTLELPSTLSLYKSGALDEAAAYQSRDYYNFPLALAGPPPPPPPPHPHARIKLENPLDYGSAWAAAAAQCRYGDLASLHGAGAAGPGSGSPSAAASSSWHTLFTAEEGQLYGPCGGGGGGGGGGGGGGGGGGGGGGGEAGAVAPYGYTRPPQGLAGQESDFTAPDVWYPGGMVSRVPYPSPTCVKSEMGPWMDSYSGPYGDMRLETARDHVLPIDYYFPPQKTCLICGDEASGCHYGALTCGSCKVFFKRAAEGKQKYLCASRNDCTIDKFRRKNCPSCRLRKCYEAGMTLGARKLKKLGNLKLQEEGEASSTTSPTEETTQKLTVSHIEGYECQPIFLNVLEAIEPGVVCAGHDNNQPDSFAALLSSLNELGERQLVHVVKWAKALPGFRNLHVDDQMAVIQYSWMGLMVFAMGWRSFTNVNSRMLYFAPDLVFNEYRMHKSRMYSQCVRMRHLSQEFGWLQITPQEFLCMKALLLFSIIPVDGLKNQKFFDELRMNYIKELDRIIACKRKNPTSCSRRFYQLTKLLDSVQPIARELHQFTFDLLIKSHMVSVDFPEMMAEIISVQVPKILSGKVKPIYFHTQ
Sequence of Guanine nucleotide-binding protein G(i) subunit alpha-1 (Homo sapiens) (P63096 whole entry, looked up): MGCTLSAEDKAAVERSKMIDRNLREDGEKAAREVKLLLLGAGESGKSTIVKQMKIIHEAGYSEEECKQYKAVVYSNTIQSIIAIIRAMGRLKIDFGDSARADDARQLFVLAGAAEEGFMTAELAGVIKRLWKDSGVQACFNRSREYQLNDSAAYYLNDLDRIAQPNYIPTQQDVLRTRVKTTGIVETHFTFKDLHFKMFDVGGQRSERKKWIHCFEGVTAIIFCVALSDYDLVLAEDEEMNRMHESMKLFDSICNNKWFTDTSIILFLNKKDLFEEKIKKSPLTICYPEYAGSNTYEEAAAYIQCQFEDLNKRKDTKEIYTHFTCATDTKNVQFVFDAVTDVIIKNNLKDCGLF

`C=C(C)[C@H]1CC=C(C)C(=O)C1`: the outcome in [1] and in experiment [2] was inactive.
With `COS(C)(=O)=O`, the outcome in experiment [3] and in [4] was inactive.
On to `CC1=CC(=O)CC(C)(C)C1(O)/C=C/C(C)=C\C(=O)O` (stereo unspecified), for which the activation in experiment [5] is -1.58%.
`CN1[C@@H]2CC[C@H]1CC(OC(=O)[C@@H](O)c1ccccc1)C2` (stereo partly specified): the Potency entry in [6] and in experiment [7] was “inactive” throughout. For the same compound, the compound was classed as inactive in experiment [8], in experiment [9], in experiment [10] and in experiment [11].
